Hits are enriched below; roughly 1.7% of the tested compounds scored in any of these assays.
Mtb betalactam = beta-lactam sensitization of Mtb H37Rv. M. tuberculosis H37Rv growth with meropenem, percent inhibition. inhibition, % at 25 µM. 0.27% of 330,000 active. AID 434955; call rule not given here;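 also: growth measured after seven days incubation then overnight dye step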
RecA splice inh = Mtb RecA intein splicing inhibition; P9WHJ3; inhibition, % (no concentration beside the values); 0.75% of 290,000 active; cell-free RecA intein splicing, fluorescence; in the data active = inhibition above about 30%
PfHsp40 rescue = rescue of PfHsp40-mediated yeast toxicity; 0.68% of 340,000 active; growth rescue, % at 12.5 µM; AID 504582; S. cerevisiae expressing PfHsp40, growth rescue, ATP luminescence; in the data active = growth rescue above about 28%, passing the limit was not always enough;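 also: yeast W303a lacking pdr1 and pdr3 grown in galactose medium; growth measured after three days at 30 °C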
Mtb hypoxia inh = reduces hypoxia-regulated biosensor signal in M. tuberculosis; M. tuberculosis hypoxia-regulated fluorescent reporter, fluorescence; fluorescence inhibition, % (test concentration not listed); 0.1% of 300,000 active; in the data active = fluorescence inhibition mostly above about 23%, no sharp cut-off; inactive = mostly below about 17%
CCHFV vOTU inh = CCHFV vOTU protease inhibition; AID 651958; inhibition, % at 11.5 µM; 0.55% of 370,000 active; Pep-AMC fluorescence; in the data active = inhibition above about 30%
Numbers stand for hits; n = inactive; u = inconclusive; x = no result given.

SMILES | Mtb betalactam | RecA splice inh | PfHsp40 rescue | Mtb hypoxia inh | CCHFV vOTU inh
CCCSC(=S)c1c(C)[nH]n(-c2ccccc2)c1=O | n | n | 305.0 | n | n
O=C(N/N=C/c1c(O)n(Cc2ccccc2)c(=O)c2ccccc12)c1cccnc1 | n | n | 431.0 | n | n
Cc1nc2ccccc2c2c1C(=O)N(c1cccc(C(=O)O)c1)C2=O | n | 45 | n | n | n
Cc1c(Cc2ccccc2)c(NCCN(C)C)n2c(nc3ccccc32)c1C#N | n | n | 170.6 | n | n
CC(=O)c1sc(NN=Cc2ccccc2O)nc1C | x | x | x | n | x
O=C(CCN1C(=O)/C(=C/c2cccs2)SC1=S)Nc1ccc(O)cc1 | n | n | n | n | n
CC(=O)Nc1ccc(-c2nc3cc(Cl)ccc3o2)cc1 | n | n | n | n | n
CCOC(=O)Cc1csc(NC(=O)CC(C)(C)C)n1 | n | n | n | n | 29.6
COc1ccccc1-c1cc(C(F)(F)F)nc(N2CCCC2)n1 | n | x | n | n | n
COc1ccc(CCNC(=O)c2ccc(Cl)cc2)cc1 | n | n | n | 36.7 | n
O=C(Oc1ccc(-n2cnnn2)cc1)c1ccco1 | n | 38 | n | n | n
Cc1ccc2oc(-c3ccccc3)c(C(=O)O)c(=O)c2c1 | n | n | 444 | x | n
COc1cc(OC)c(-c2c3cc(O)c(=O)cc-3oc3cc(O)c(O)cc23)cc1OC | n | x | 228 | x | n
O=C(O)c1ccc(N/N=C/C2=C(N3CCOCC3)C(=C\c3ccccc3)/CC2)cc1 | n | n | 273 | x | n
COc1ccc2c(c1)c[n+](C)c1c3cc(OC)c(OC)cc3ccc21 | x | x | x | x | n
COc1cccc(-c2c(C(=O)NN=C(C)c3cccs3)nnn2-c2nonc2N)c1 | x | x | x | n | x
CC(=NNC(=S)NCCc1ccccc1)c1cccc(Br)c1 | x | x | x | n | x
CCC=C(NC(C)=O)c1ccccc1 | x | x | x | n | x
CC1=NN(C(N)=S)C(=O)C1N=Nc1cccc(Cl)c1C (stereo unspecified) | n | n | 104 | n | n
CCN(CC)c1ccc(N=Cc2c(O)n(Cc3ccco3)c(=O)[nH]c2=O)cc1 | n | n | n | n | n
COc1ccc(C(=O)N/N=C(\c2ccccc2)c2ccccn2)cc1 | n | n | 86.3 | x | n
COc1cc(C2C(C#N)=C(N)Oc3cc(C)oc(=O)c32)ccc1OC(=O)N1CCOCC1 (stereo unspecified) | n | n | n | n | n
S=C(NCCSCc1c(Cl)cccc1Cl)Nc1ccccc1 | n | n | 285 | x | n
CCCCCC(=O)O[C@]1(C(C)=O)CCC2C3CCC4=CC(=O)CC[C@]4(C)C3CC[C@@]21C (stereo partly specified) | x | x | x | n | x
C(=Nn1cnnc1SCc1ccccc1)c1ccco1 | x | x | x | n | x
SMILES | Mtb betalactam | RecA splice inh | PfHsp40 rescue | Mtb hypoxia inh | CCHFV vOTU inh
CCOC(=O)C1C2COc3ccc(Br)cc3C2N2C(=O)N(c3ccc(Cl)cc3)C(=O)[C@@]12C (stereo partly specified) | x | x | x | n | x
CCOc1ccccc1CN1CCC(N2CCC(C(=O)NC3CC3)CC2)CC1 | n | n | 30 | n | n
Cc1ccc(-n2nnnc2CCl)cc1 | x | 46.2 | n | x | n
Cc1nc2ccc(NC(=O)c3cccs3)cc2c(=O)n1Cc1ccc(Cl)cc1 | n | x | 31 | n | n
O=C(c1c[nH]c(C(=O)C(Cl)(Cl)Cl)c1)c1c(F)cccc1F | n | n | n | n | n
CCCS(=O)(=O)c1c(S(=O)(=O)CCC)c2c(C)cccn2c1C(=O)N/N=C/c1cc(O)cc(O)c1 | n | n | 452 | x | n
Cc1cccc(OCC(=O)Oc2ccc(Cl)cc2)c1 | n | 34 | n | n | n
CC(=O)CC1c2cc(F)ccc2S(=O)(=O)N1c1ccc(N(C)C)cc1 (stereo unspecified) | x | x | x | n | x
COc1ccc2nc(-c3ccccc3)cc(OC)c2c1 | u | n | n | x | n
O=C(NCc1cccnc1)C(=Cc1ccc(-c2ccc(Br)cc2)o1)S(=O)(=O)c1ccccc1 | x | x | x | n | x
CCCOc1ccc(S(=O)(=O)n2cc(F)c(=O)[nH]c2=O)cc1 | n | x | 162 | n | n
Cc1ccc(CNC(=O)c2ccc3c(=O)c(O)c(-c4ccc(C)cc4)[nH]c3c2)cc1 | n | n | 164.4 | n | n
CC(CSc1ccccc1)CN1CCC(NC(=O)OCc2ccccc2)CCC1=O (stereo unspecified) | x | x | x | n | x
CON=CCC(=O)Nc1ccc(F)cc1 | x | x | x | n | x
CC(NC(=O)C(C#N)=Cc1ccc(Cl)c([N+](=O)[O-])c1)c1ccccc1 (stereo unspecified) | x | x | x | n | x
COc1ccc(C=O)cc1OS(=O)(=O)c1ccc(NC(C)=O)cc1 | n | n | 42 | n | n
COC(=O)NN=C1CCCc2c(C)cc(C)cc21 | x | x | x | n | x
CCC(=O)Nc1ccc(C(=O)CSc2nnc(-c3ccc(O)cc3)n2CC2CCCO2)cc1 (stereo unspecified) | n | n | n | n | n
